Most compounds without a hit are left out; they make up all but 3% or so of the library.
esBAF inh: inhibitors of esBAF chromatin remodeling in mouse ES cells; Bmi1-luciferase knock-in reporter, 24 h; 100% = twice the neutral-well signal; reporter increase, % at 12.5 µM; hit rate 2% among 350,000; AID 602393; in the data active = activation above about 40%;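 also: 0% = median of the plate's neutral control wells and 100% = double that signal; a rise in the Bmi1 reporter signal indicates esBAF inhibition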
Wnt bcat act: activates Wnt/beta-catenin signaling in a reporter cell assay; activation, % at 9.35 µM; activator, plate reader; hit rate 1.2% among 300,000; in the data active = activation above about 30%, passing the limit was not always enough;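 also: 0% = neutral control wells and 100% = positive control wells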
MITF TRPM1 HTS: increases MITF-driven TRPM1 promoter luciferase signal | hit rate 0.75% among 300,000 | activation, % at 12.5 µM | SK-MEL-5 TRPM1-promoter luciferase, 24 h; % of positive control, neutral wells = 0;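 active = mean activation of at least 80% with every replicate also reaching 80%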;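 also: 0% = neutral control wells and 100% = parthenolide positive control wells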
Statin myotox sup: suppressors of simvastatin-induced myotoxicity in C2C12 myotubes; ATP luminescence, 48 h; scaled: DMSO 0, geranylgeraniol control 100; rescue of ATP level, % at 7.49 µM; hit rate 0.78% among 330,000; AID 602340;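 active = mean ATP rescue above about 67%, or every replicate alone reaching that limit, limit read from the data, passing the limit was not always enough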;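 also: myotubes were challenged with 10 µM simvastatin during compound exposure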
* hit, by the source's call; ? = inconclusive; . = no result shown.

SMILES	esBAF inh	Wnt bcat act	MITF TRPM1 HTS	Statin myotox sup
Cc1ccc2c(COC(=O)c3n[nH]c4ccccc34)cc(=O)oc2c1	69.1*	.	.	10.1
CC=Cc1ccc2n(c1=O)C[C@@H]1[C@@H](CO)[C@H](C(=O)NCCC)[C@H]2N1S(=O)(=O)c1cn(C)cn1 (mixture of isomers)	-1.3	.	.	8.3
Cc1ccc(/C=N/Nc2nc(C(C)(C)C)cs2)o1	?	4.6	84.7*	-17.4
Cc1ccc(C)c(OCc2cc(C(=O)N3CCOCC3)no2)c1	49.7*	15.0	73.6	31.5
Cc1ccc(S(=O)(=O)N2CCN(C(=O)c3cccs3)CC2)cc1C	8.6	-0.3	-15.0	118.3*
CC(=O)c1sc(NC(=O)c2oc3ccc(F)cc3c2C)nc1C	49.8*	39.4*	66.3	-10.9
COc1ccc(N2C(=O)c3ccccc3NC2(C)C)cc1	5.2	-1.3	47.3	8.9
C[C@H](CO)N1C[C@H](C)[C@H](CN(C)C(=O)Nc2ccc(C(F)(F)F)cc2)Oc2c(NS(=O)(=O)c3cccs3)cccc2C1=O	1.8	.	.	11.0
COc1ccc(S(=O)(=O)Nc2ccc3c(c2)CC(=O)N([C@@H](C)CO)C[C@@H](C)[C@@H](CN(C)C(=O)Nc2ccc(F)cc2)O3)cc1	1.4	.	.	24.3
C[C@@H]1CN([C@H](C)CO)C(=O)Cc2cc(NC(=O)CCN3CCOCC3)ccc2O[C@H]1CN(C)Cc1ccc(Cl)c(Cl)c1	-1.7	.	.	11.1
COc1ccc(O)c(-c2cc(-c3ccccc3Cl)[nH]n2)c1	73.7*	12.9	.	-5.2
C/C(=N\OC(=O)Nc1ccccc1)c1ccc(C)cc1	.	0.2	100.7*	.
C[C@H]1CN([C@@H](C)CO)C(=O)c2cccc(NS(=O)(=O)c3cn(C)cn3)c2O[C@H]1CN(C)Cc1ccc(C(F)(F)F)cc1	0.5	.	.	5.6
O=C(C[C@H]1CC[C@H]2[C@@H](COC[C@H](O)CN2C(=O)Nc2ccccc2)O1)NCc1ccncn1	-3.5	.	.	8.7
O=C1/C(=C/c2ccccc2[N+](=O)[O-])COc2ccccc21	55.7*	-6.6	-82.5	168.6*
C[C@H](CO)N1C[C@H](C)[C@H](CN(C)S(=O)(=O)c2cccs2)Oc2c(NC(=O)C3CCOCC3)cccc2C1=O	-2.8	.	.	-10.3
O=C(C[C@@H]1CC[C@H]2NC[C@@H](O)COC[C@@H]2O1)Nc1ccccc1	0.7	.	.	9.2
Cc1cc(NC(=O)c2ccc(Cl)c(S(=O)(=O)N3CCOCC3)c2)no1	-1.9	-0.8	-2.6	127.9*
CC(C)NC(=O)Nc1ccc2c(c1)C(=O)N([C@H](C)CO)C[C@@H](C)[C@@H](CN(C)S(=O)(=O)c1ccccc1)OCCCC[C@H](C)O2	3.2	.	.	.
CCCc1cc(Nc2c(C)n(C)n(-c3ccccc3)c2=O)n2c(nc3ccccc32)c1C#N	0.6	-3.3	-10.4	104.4*
C[C@H]1CN([C@@H](C)CO)S(=O)(=O)c2ccc(C3=CCCCC3)cc2O[C@@H]1CN(C)C(=O)Cc1cccnc1	2.2	.	.	17.8
CNc1ccccc1C(=O)OCC(=O)c1ccccc1	58.6*	.	64.2	-17.1
Cc1nc(NC(=O)c2ccccc2)sc1-c1csc(N)n1	53.1*	?	-1.7	-23.7
O=C(NCCc1ccc(Cl)cc1)c1ccc(=O)[nH]c1	-3.7	-1.7	-9.3	-8.6
CC1(C)CC(=O)C=C(c2ccc(-c3ccc(S(C)(=O)=O)cc3)cc2)C1=O	65.3*	-0.8	.	-7.5
SMILES	esBAF inh	Wnt bcat act	MITF TRPM1 HTS	Statin myotox sup
CC1CCCN(c2ccc3nc4ccccc4c(=O)n3n2)C1 (stereo unspecified)	.	2.7	-15.7	.
C/C(=C\C(=O)C(F)(F)F)Nc1ccc(C)cc1	.	-3.1	9.8	.
Clc1ccc(-c2csc(Nc3ccccc3)[n+]2Cc2ccco2)c(Cl)c1	.	42.8*	88.7*	.
CN(CCOc1ccccc1)C(=O)c1ccc2c(c1)OCO2	43.3*	-2.2	68.3	2.9
COc1ccc2cc(-c3ccn[nH]3)ccc2c1	-22.9	35.3*	34.7	8.7
CC(C)NC(=O)N(C)C[C@@H]1Oc2ncc(-c3cc4ccccc4o3)cc2C(=O)N([C@H](C)CO)C[C@@H]1C	-1.0	.	.	1.5
CC(=O)c1ccc(N2CCN(C(=O)c3ccc(Cn4c(=S)[nH]c5ccc(N6CCOCC6)cc5c4=O)cc3)CC2)cc1	60.5*	3.9	13.8	-10.3
COCC(=O)N(C)C[C@H]1Oc2ncc(C#CC(C)(C)O)cc2C(=O)N([C@H](C)CO)C[C@@H]1C	-0.4	.	.	-0.9
COCCNC(=O)[C@@H]1[C@@H](CO)[C@@H]2Cn3c(ccc(-c4cccc(F)c4)c3=O)[C@H]1N2C(=O)NC(C)C	1.6	.	.	4.0
Cc1cc(OCC(F)(F)C(F)(F)C(F)(F)C(F)F)nc(N)n1	49.9*	29.3	.	-26.4
CCOC(=O)c1sc(NC(=O)c2sccc2C)cc1C	5.1	58.7*	.	-41.3
Cc1cc(C(=O)Nc2ccccc2)oc1C	.	.	112.5*	.
O=C(Nc1cccnc1Cl)c1noc2c1CCc1ccccc1-2	.	36.8*	69.8	.
CCc1ccc(NC2=CC(=O)C(=O)c3ccccc32)cc1	.	32.5*	-103.3	.
O=C(NC(=S)Nc1ccc(NC(=O)c2cccs2)cc1)c1cc2ccccc2o1	.	.	-0.9	.
C[C@H](CO)N1C[C@H](C)[C@H](CN(C)Cc2ccc(Cl)c(Cl)c2)Oc2ccc(NC(=O)Nc3ccc4c(c3)OCO4)cc2C1=O	7.4	.	.	28.5
Cc1noc(C)c1NC(=O)N(C)C[C@@H]1Oc2ccc(NS(=O)(=O)c3c(C)noc3C)cc2CC(=O)N([C@@H](C)CO)C[C@@H]1C	1.1	.	.	7.6
CCOC(=O)CN1C(=O)S/C(=C/c2cc(C)n(-c3ccccn3)c2C)C1=O	44.7*	.	52.6	-5.0
FC(F)Oc1ccc(NC(=S)NC2CCCCCCC2)cc1	46.7*	-2.5	37.2	-54.3
Nc1ncccc1OCc1ccc(Br)cc1	.	6.0	101.9*	.
CCN(CC)CCN(C(=O)c1ccc(C(=O)c2ccccc2)cc1)c1nc2cc3c(cc2s1)OCO3	11.3	1.2	22.1	-3.9
Cc1ccc(S(=O)(=O)NCC[C@@H]2CC[C@@H](NC(=O)C3CCOCC3)[C@H](CO)O2)cc1	2.8	.	.	2.2
C[C@H](CO)N1C[C@H](C)[C@@H](CN(C)C)Oc2c(NC(=O)c3cnccn3)cccc2C1=O	0.3	.	.	3.3
Cc1cc2c(cc1C)/C(=C\C(N)=O)NC(C)(C)C2	-0.6	.	4.3	142.4*
Cc1cc(=O)oc2cc(OCc3ccccc3)ccc12	25.8	14.6	60.2	6.0
SMILES	esBAF inh	Wnt bcat act	MITF TRPM1 HTS	Statin myotox sup
C[C@H](CO)N1C[C@H](C)[C@@H](CN(C)C)Oc2ccc(NS(=O)(=O)c3ccccc3)cc2CC1=O	-4.7	.	.	2.9
COc1ccc(-c2ccc3c(c2)O[C@@H](CN(C)CC2CC2)[C@@H](C)CN([C@@H](C)CO)S3(=O)=O)cc1	-0.3	.	.	-0.9
COc1ccc(SCC(=O)Nc2ccc(N3CCN(C)CC3)c(F)c2)cc1	.	-2.7	-14.1	.
O=C(Nc1nc(-c2ccc(Cl)cc2)cs1)C1=COCCO1	.	-2.1	98.6*	-33.4
O=[N+]([O-])c1cccc(-c2nnc(-c3ccccc3)o2)c1	.	45.8*	50.9	.
COc1cccc(CCNC(=O)c2cc(COc3cccc(OC)c3)on2)c1	.	16.5	.	.

Screens (PubChem BioAssay)
